# High-throughput results from PubChem BioAssay.
# Shown are actives, neighbours in structure and some others; about 3.5% of the full set was active somewhere.
# GPR151 activ: activators of human GPR151, primary screen, cell-based, PathHunter beta-arrestin, luminescence | PathHunter beta-arrestin GPR151 cells | 650,000 tested, 1% active | G-protein coupled receptor 151 (Homo sapiens), Q8TDV0 | activation, % at 11.2 µM | AID 1508602, 2020; in the data active = activation above about 4.9%;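 also: 0% = median of compound wells and 100% = cells with positive control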
# FBW7 act: FBW7 E3 ligase activators, primary screen, biochemical, AlphaScreen, human; 650,000 tested, 0.13% active; AlphaScreen FBW7–phospho-cyclin E peptide binding, activator screen; F-box/WD repeat-containing protein 7 (Homo sapiens), Q969H0; normalized activity (activation), % at 26.1 µM; in the data active = normalized activity above about 1.9%;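 also: purified mutant Fbw7 with reduced substrate affinity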
# Target sequence (Q969H0 whole entry, looked up): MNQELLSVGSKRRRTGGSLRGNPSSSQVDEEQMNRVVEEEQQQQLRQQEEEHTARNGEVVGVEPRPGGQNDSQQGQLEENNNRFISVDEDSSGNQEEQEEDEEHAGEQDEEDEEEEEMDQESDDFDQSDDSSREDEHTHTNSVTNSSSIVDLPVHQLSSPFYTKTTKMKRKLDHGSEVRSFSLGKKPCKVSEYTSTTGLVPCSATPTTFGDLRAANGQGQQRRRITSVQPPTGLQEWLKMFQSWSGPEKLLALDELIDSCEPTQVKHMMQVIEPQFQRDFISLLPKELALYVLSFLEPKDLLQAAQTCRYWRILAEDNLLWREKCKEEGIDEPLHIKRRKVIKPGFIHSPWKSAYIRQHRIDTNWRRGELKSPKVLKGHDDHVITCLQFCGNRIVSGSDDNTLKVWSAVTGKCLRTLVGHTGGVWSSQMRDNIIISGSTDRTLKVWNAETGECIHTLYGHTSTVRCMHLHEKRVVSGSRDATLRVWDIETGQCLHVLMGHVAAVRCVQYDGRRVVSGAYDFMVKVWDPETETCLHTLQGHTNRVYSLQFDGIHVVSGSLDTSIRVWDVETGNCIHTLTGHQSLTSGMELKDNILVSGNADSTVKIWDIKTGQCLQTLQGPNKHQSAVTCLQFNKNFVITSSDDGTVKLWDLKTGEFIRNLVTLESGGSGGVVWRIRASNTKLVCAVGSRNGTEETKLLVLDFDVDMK
# TEAD-YAP inh: TEAD-YAP interaction inhibition, primary screen, TEAD-YAP interaction inhibitor project, luminescence, HEK-TIYL cells | TEAD-Gal4/YAP UAS-luciferase luminescence | inhibition, % at 9.12 µM | 640,000 tested, 1.4% active | AID 1259422, 2018; in the data active = inhibition above about 32%;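 also: 0% = median of test compound wells and 100% = reference inhibitor wells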
# MITF primary: MITF inhibitors, primary screen, biochemical, AlphaScreen, human | AlphaScreen MITF homodimerization, bead proximity signal | inhibition, % at 2.6 µM | 650,000 tested, 0.91% active | AID 1259374, 2018; in the data active = inhibition above about 50%;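 also: 0% = vehicle wells with protein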
# GPR151 confirm: GPR151 activators, triplicate retest, confirmation, cell-based, PathHunter beta-arrestin, luminescence. shares compounds with GPR151 activ. GPR151 PathHunter beta-arrestin cells, 90 min; % of EA-reagent control over plate median. activation, % at 11.2 µM. 6,700 tested, under 10 active. AID 1508609, 2020;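 active = mean percent activation across replicates above the confirmation screen cutoff of 4.91%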
# GPR119 counter: GPR119 activators in beta-arrestin cells, counter-screen for GPR151 activator project, cell-based, PathHunter beta-arrestin, luminescence, triplicate; shares compounds with GPR151 activ; 90 min; 0 = compound-well median, 100 = enzyme-acceptor control; activation, % at 11.2 µM; 6,700 tested, 0.3% active;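 active = mean percent activation in the counterscreen above 29.09%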;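 also: counterscreen on off-target GPR119 to flag nonselective hits from the GPR151 activator screen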
# Starred values were filed as active, the others as inactive; x = no result shown.
SMILES,GPR151 activ,FBW7 act,TEAD-YAP inh,MITF primary,GPR151 confirm,GPR119 counter
Fc1ccc2c(c1)nc(NCc1ccccc1)c1nccn12,-3,0,-9,13,x,x
O=C(Cc1ccccc1)N(Cc1ccccn1)c1nc2ccccc2s1,0,0,-6,2,x,x
COc1c(C(=O)Nc2ccc(Cl)cn2)ccc2ccccc12,5.5*,0,-39,11,-1,-3
O=C(CCCn1c(=O)c2cccn2c2cccnc21)NC1CCN(Cc2ccccc2)CC1,5.8*,0,-13,-8,-1,-4
O=C(Nc1ccc(N2CCOCC2)cc1)C1CCN(c2ccc(Cl)nn2)CC1,6.0*,0,9,9,0,5
CCOC(=O)c1c(NC(=O)c2cnn3c2NC(c2ccc(Br)cc2)CC3C(F)(F)F)sc2c1CCCC2 (centres undefined),-1,0,9,-3,x,x
c1cc(-c2nc3ccc(Nc4nccc(-c5cncc(N6CCOCC6)c5)n4)cc3o2)ccn1,2,0,-3,4,x,x
CN1CCN(c2ccnc3c(-c4ccc(CO)cc4)cnn23)CC1,1,0,-58,-5,x,x
CC[C@@H]1NC(=O)[C@@H]2C[C@H](NC(=O)c3cccc(F)c3F)CN2C1=O,9.7*,0,9,6,0,5
Cc1c(Cl)cccc1N1CC(c2nc3ccccc3[nH]2)CC1=O (centres undefined),5.6*,0,8,-2,0,3
Cc1ccccc1Nc1nc(N)nc(COc2ccc([N+](=O)[O-])cc2Cl)n1,5.7*,0,-7,6,0,3
CC(=O)C1=C(C)NC(SCC(N)=O)=C(C#N)C1c1cccc2ccccc12 (centres undefined),-1,1,3,11,x,x
O=C(c1cccnc1)N1CCN(Cc2ccccc2Br)CC1,1,0,-5,40,x,x
Cn1c(=O)n(C)c2cc(NC(=O)CSc3nnc(N)s3)ccc21,0,0,13,17,x,x
C/C(=N\Nc1cc(-n2cc(C)cn2)ncn1)c1cccc([N+](=O)[O-])c1,19*,0,10,14,0,4
O=C(CNc1ccc2ccccc2c1)N/N=C/c1ccc(I)o1,3,0,1,13,x,x
C=CCN(CC=C)C(=O)/C=C/c1ccc([N+](=O)[O-])cc1,0,0,3,4,x,x
C#C[C@]1(O)CC[C@H]2[C@@H]3CCc4cc(O)ccc4[C@H]3CC[C@@]21C,2,0,x,-5,x,x
CCN(CC(=O)Nc1ccc(NC(C)=O)cc1)S(=O)(=O)/C=C/c1ccccc1,7.4*,0,-3,5,0,4
CCCCOc1ccc(-c2cc(C(=O)OC)c3ccccc3n2)cc1,7.5*,0,0,2,0,-9
O=C(C1CCN(Cc2ccc3c(c2)OCO3)CC1)N1CCOCC1,5.2*,0,-4,26,0,10
O=C(NCc1cccnc1)c1cc(-c2ccc(F)cc2)no1,5.0*,0,-23,14,0,-6
CCCCNCCCOc1cc(C)ccc1C,5.0*,0,4,2,0,1
O=C(CN(c1cccc(Cl)c1)S(=O)(=O)c1ccc(Cl)cc1)N1CCOCC1,9.1*,0,2,-3,0,-7
CC(C)[C@H](NC(=O)c1ccc(C(C)(C)C)cc1)C(=O)NNC(=O)c1ccccc1F,0,0,-14,-4,x,x
CS(=O)(=O)N1CCC(Oc2ccc(-c3ccc(C#N)cc3)cc2)CC1,12*,0,7,-6,-1,-6
Cc1ccc(CNC2CCN(Cc3ccccc3)CC2)o1,0,0,1,23,x,x
CCC(CC)C(=O)Nc1ccc(S(=O)(=O)N2CCC(c3nc4ccccc4[nH]3)CC2)cc1,0,0,12,16,x,x
